# Reference: PubChem BioAssay AID588453 (National Center for Advancing Translational Sciences (NCATS), 2011)
# Hit rate of the full screen: of about 390,000 compounds, about 4,000 (1%) were called active. Where a call stands in place of a potency, no number is given. Not shown: some 4% with an inconclusive outcome. Calls come from the whole dose curve; as a rule, active = well fitted inhibition curve with a large enough effect; inconclusive = small, poorly fitted or top-dose-only effect; inactive = no such curve, though single readings can be large or run the other way. For the sample, actives were picked, then their nearest neighbours and some compounds at random.
# Target: Thioredoxin reductase 1, cytoplasmic (Rattus norvegicus) (UniProt O89049)
# Sequence (O89049 whole entry, looked up): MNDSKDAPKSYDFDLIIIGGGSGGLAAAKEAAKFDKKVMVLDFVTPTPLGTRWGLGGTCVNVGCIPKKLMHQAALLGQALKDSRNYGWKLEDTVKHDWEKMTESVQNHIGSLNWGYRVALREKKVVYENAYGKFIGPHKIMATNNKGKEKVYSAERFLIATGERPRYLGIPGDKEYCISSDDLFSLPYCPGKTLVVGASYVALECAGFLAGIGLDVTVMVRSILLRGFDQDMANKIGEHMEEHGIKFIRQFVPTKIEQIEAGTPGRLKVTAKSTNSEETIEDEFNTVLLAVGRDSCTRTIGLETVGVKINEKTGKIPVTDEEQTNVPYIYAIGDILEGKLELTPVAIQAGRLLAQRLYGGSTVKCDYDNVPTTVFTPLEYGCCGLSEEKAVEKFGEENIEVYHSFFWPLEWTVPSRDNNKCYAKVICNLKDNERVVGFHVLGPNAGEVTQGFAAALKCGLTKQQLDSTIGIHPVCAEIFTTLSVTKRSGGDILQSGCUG
# Experiment: qHTS Assay for Inhibitors of Mammalian Selenoprotein Thioredoxin Reductase 1 (TrxR1): qHTS; note: nearly all actives have a fitted effect of over 65% in size
# Conditions: recombinant rTrxR1, NADPH fluorescence consumption, selenite substrate; series mostly up to 114 µM
# Summary of the method: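 Rat TrxR1 (90 nM in the dispensed reagent) was pre-reduced with 400 uM NADPH for 5 min at room temperature, then incubated with compound for 15 min. After 400 uM selenite was added, NADPH fluorescence (Ex 340/Em 450 nm) was followed for 8 min.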
# Potency is the fitted concentration of half-maximal effect.
Structure (SMILES),Potency,"activity change, negative = inhibition"
CC(C)(C)n1ncc2c(=O)n(Cc3ccc(C(=O)c4ccccc4)cc3)cnc21,inactive,
O=C(Nc1cccnc1)c1cc2cc(Br)ccc2oc1=O,inactive,
O=C(OCc1cc(Cl)ccc1OC(F)F)c1cccnc1,inactive,
Cc1noc2ncnc(NCc3ccccc3Cl)c12,inactive,
CCOC(=O)c1ccc(NC2=CC(c3ccc(OCC)cc3)N(c3ccc(C(=O)OCC)cc3)C2=O)cc1 (stereo unspecified),inactive,
O=C(NCc1ccccc1Cl)c1cccn1-c1nnc(N2CCCCC2)s1,inactive,
CCc1nc2ccc(C(=O)N3CCN(c4cc(Cl)ccc4C)CC3)cc2nc1CC,inactive,
COc1ccc(Cl)cc1N(C)C(=O)c1cc2c(=O)oc3ccc(C)cc3c2s1,inactive,
CC(C)[C@@H]1NC(=O)c2cc([N+](=O)[O-])cc(I)c2NCCC[C@@H](C(=O)NC(CC(=O)O)C(N)=O)NC(=O)[C@H](CO)NC1=O (stereo partly specified),inactive,
COc1ccc(/C=C(\NC(=O)c2ccc(OCC(C)C)cc2)C(=O)OCc2ccco2)cc1,inactive,
CC(C)C[C@H](NC(=O)[C@H](O)[C@H](N)Cc1ccccc1)C(=O)O,inactive,
O=C1O/C(=C\c2ccc(O)cc2)C(O)=C1c1ccc(O)cc1,inactive,
CC(C)(C)C1CCC(NC(=O)c2cnn3c2NC(=C2CC2)C=C3C(F)F)CC1 (stereo unspecified),inactive,
COc1cccc(-c2n[nH]c3c2C(c2cccc(O)c2)N(C)C3=O)c1 (stereo unspecified),inactive,
COc1ccc(NS(=O)(=O)c2cc3c4c(c2)CC(=O)N4CCC3)cc1Cl,inactive,
NC(=O)C1CCN(C(=O)c2ccc(F)c(S(=O)(=O)N3CCOCC3)c2)CC1,inactive,
CC(C)(C)c1ccc(S(=O)(=O)Nc2ccc(O)c(Sc3nc4ccccc4s3)c2)cc1,inactive,
CCOc1ccc(-n2c(C)nc3c(cnn3-c3ccc(C)cc3)c2=O)cc1,inactive,
O=C(O)/C(=C/c1c(C(=O)O)[nH]c2cc(Cl)cc(Cl)c12)c1ccccc1,inactive,
COc1ccc(Cl)cc1C(=O)NNC(=S)NC(=O)/C=C/c1ccco1,inactive,
CN(C)c1cc2c(Nc3ccc4c(cnn4Cc4ccccc4)c3)ncnc2cn1,inactive,
Cc1cc(C)cc(C(=O)NC2C(=O)N3C(C(=O)O)=C(CSc4nnc(C)s4)CSC23)c1 (stereo unspecified),8.91 µM (active),
CCCCS(=O)(=O)c1oc(-c2cccs2)nc1S(=O)(=O)c1ccccc1,0.447 µM (active),
O=C(CSc1ccc(-c2cccs2)nn1)Nc1ccccc1F,inactive,
Cc1cccc(N2CCN(C(c3ccc(N(C)C)cc3)c3nnnn3C(C)(C)C)CC2)c1C (stereo unspecified),11.2 µM (active),
COC(=O)C1=C(C)N(c2ccc(Br)cc2)C(=O)/C1=C\c1ccco1,50.1 µM (active),

Structure (SMILES),Potency,"activity change, negative = inhibition"
C[N+]1(CC(=O)c2cccs2)CCOCC1,inactive,
COc1cccc(CNC(=O)c2ccc3c(Cl)c4c(nc3c2)CCCC4)c1,inactive,
CCOC(=O)C1CCN(c2csc3ccc(C)cc3c2=O)CC1,inactive,
CCOC(=O)Nc1ccc2c(c1)N(C(=O)CN1CCN3CCCC3C1)c1ccccc1CC2 (stereo unspecified),inactive,
COc1ccccc1N1CCN(C(CNC(=O)C(=O)NCc2ccc(C)cc2)c2cccnc2)CC1 (stereo unspecified),inactive,
COc1ccc(N2C(=O)CC(Sc3n[nH]c(-c4ccc(C)cc4)n3)C2=O)cc1 (stereo unspecified),5.01 µM (active),
C(=Nc1ccc(/C=C/c2ccnc3ccccc23)cc1)c1cc2c3c(c1)CCCN3CCC2,inactive,
Cc1ccc(SCC(CC(C)C)N2CCN(CCc3ccccc3)CCC2=O)cc1 (stereo unspecified),inactive,
CCN1CCC(N(Cc2ccc(F)cc2)C(=O)Nc2cc(C)ccc2C)CC1,inactive,
Cc1ccccc1CNC(=O)Cn1c(C)c2cnn(-c3ccccc3)c(=O)c2c1C,inactive,
Cc1cc(C)c2c(n1)nn1c(-n3ccnc3)cc(C)nc21,8.91 µM (active),
COc1ccc(N2C(=O)CS(=O)(=O)C23C(=O)N(Cc2ccc(C)cc2)c2ccccc23)cc1Cl (stereo unspecified),inactive,
Cc1ccc(/C([O-])=C(/C(=S)NCc2ccco2)[n+]2ccccc2)cc1[N+](=O)[O-],56.2 µM (active),
CC(C)Oc1ccc(/C=C(\NC(=O)/C=C/c2ccco2)C(=O)NCCc2nc3ccccc3[nH]2)cc1,17.8 µM (active),
Cc1ccc(C)n1-c1ccncc1,inactive,
O=C(CCS(=O)(=O)c1ccccc1)N(Cc1cccnc1)c1nc2c(F)cccc2s1,3.98 µM (active),
COc1ccc(Cc2nnc(SCC(=O)c3cccc([N+](=O)[O-])c3)n2C)cc1,79.4 µM (active),
COC(=O)c1ccc(NC(=O)CCc2c(C)nc3c(c(C)nn3-c3ccc(C)cc3)c2C)cc1,inactive,
CN(C)c1ccc(C=Nc2ccc(/C=C/c3ccnc4ccccc34)cc2)cc1,inactive,
COc1ccc(CN(Cc2ccccc2)C(=O)c2ccc(O)cc2)cc1COc1ccc(NC(C)=O)cc1,inactive,
COc1cc2[nH]c(=S)n(CCN3CCCCC3C)c(=O)c2cc1OC (stereo unspecified),inactive,
CCCS(=O)(=O)C(=C1Nc2ccccc2N1)S(=O)(=O)CCC,inactive,
O=C(CCc1nc(CN2CCN(S(=O)(=O)c3ccc(Br)cc3)CC2)no1)N1CCCCC1,inactive,
COc1ccc(/C=C/c2ccnc3ccccc23)cc1OC,inactive,
O=C(COc1ccccc1C(=O)Nc1ccccc1)Nc1cccc(F)c1,inactive,
CCOc1ccc(N2C(=O)/C(=C/c3ccc(C)o3)N(C)C2=S)cc1,31.6 µM (active),

Structure (SMILES),Potency,"activity change, negative = inhibition"
COC(=O)C1=C(C)N(c2ccc(C)cc2)/C(=C/c2ccc(O)cc2)C1=O,inactive,
C[C@@H]1NC(=O)c2cc([N+](=O)[O-])cc(F)c2NCCC[C@@H](C(N)=O)NC(=O)[C@H](CC(N)=O)NC1=O,inactive,
Cc1cccc(-c2nnc(SC(C)C(=O)Nc3ccccc3)n2C)c1 (stereo unspecified),inactive,
Brc1nc2ncnc(NCc3ccco3)c2[nH]1,,24.3% [at 0.0914 µM] (inactive)
CCOc1ccc(NC(=O)CCc2c(C)nn(-c3ccc(N4CCCC4)nn3)c2C)cc1,inactive,
Cc1ccccc1CNC(=O)C1CCCN(S(=O)(=O)N(C)c2ccc(F)cc2)C1 (stereo unspecified),inactive,
Cc1cc2c(cc3c(SCc4nc(-c5ccccc5)oc4C)nnc(C)n32)o1,inactive,
COc1ccc(C(C)=O)cc1COC(=O)Cn1cnc2ccccc2c1=O,17.8 µM (active),
O=C(Cn1ncc2c3ccccc3n(Cc3ccccc3)c2c1=O)NC1CCCCCC1,inactive,
COc1cc(C2c3cc4c(cc3C(O)C3COC(=O)C23)OCO4)cc(OC)c1OC (stereo unspecified),inactive,
CCOc1ccc(N2C(=O)CN(c3cccc4ccccc34)C2=S)cc1,inactive,
CCc1cccc(NC(=O)c2cc(-c3ccccc3)n[nH]2)c1,inactive,
COc1ccc(-c2cc(C(F)(F)F)nc(SCC(=O)N(C)Cc3ccccc3)n2)cc1OC,inactive,
Cc1ccc(NC(=O)c2cc(-c3ccc(C)o3)nc3ccccc23)nc1,14.1 µM (active),
COCCNC(=O)CSc1nc(-c2ccccc2)[nH]c1-c1ccc(C)cc1,inactive,
CCN(CC)c1ccc(/C=C/c2c(C)cnc3ccc(C)cc23)cc1,inactive,
CCOc1ccc(NCCC(=O)c2ccc3c(c2)OCO3)cc1,2.24 µM (active),
CN(N=O)c1ccc(C=C2c3ccccc3-c3ccccc32)cc1,inactive,
C=CCNC(=O)c1ccc2nc(-c3ccco3)c(-c3ccco3)nc2c1,7.94 µM (active),
O=C(OCCN1C(=O)c2ccccc2C1=O)Oc1ccccc1,inactive,
Cc1ccc(-c2nn(-c3ccccc3)cc2CN(Cc2ccccc2)C(=O)CCC(=O)O)o1,39.8 µM (active),
CCC1(C)CC(=O)c2c(ccc3oc(C(=O)Nc4ccc(C(C)=O)cc4)c(C)c23)O1 (stereo unspecified),inactive,
Cc1ccc2nc(COc3cccc(NC(=O)c4ccccc4Cl)c3)cc(=O)n2c1,inactive,
Cc1c(CCO)sc[n+]1CC(=O)c1ccc2ccccc2c1,inactive,
CCOCCCNC(=O)c1c(NC(=O)c2nc(SC)ncc2Cl)sc2c1CCCC2,inactive,
CCN1CCc2nc3sc(C(=O)Nc4ccccc4OC(F)(F)F)c(N)c3cc2C1,inactive,

Structure (SMILES),Potency,"activity change, negative = inhibition"
O=C(Nc1nc2ccc(F)cc2s1)c1nc(SCc2ccccc2F)ncc1Cl,inactive,
CCOc1ccc(NC(=O)c2ncoc2-c2ccco2)cc1,,7.87% [at 57.1 µM] (inactive)
Cc1cccc(NC(=O)C2CCCN2S(=O)(=O)c2cccc3nsnc23)c1C (stereo unspecified),inactive,
O=C(NC(=S)Nc1ncccn1)c1ccccc1Br,inactive,
O=C(NNC1CC(=O)N(c2cccc(Cl)c2)C1=O)c1cccnc1 (stereo unspecified),inactive,
O=C1c2ccccc2C(=O)N1CCC(O)C[N+](=O)[O-] (stereo unspecified),70.8 µM (active),
O=C(CCSCc1ccccc1F)N1CCN(c2ccc(Cl)cc2)CC1,inactive,
O=C(NCCCc1ccccc1)c1ccc2c(c1)sc1nc(-c3ccc(F)cc3)cn12,inactive,
CN(C)c1cccc(C(=O)Nc2nc3ccc(S(=O)(=O)NC(C)(C)C)cc3s2)c1,inactive,
CCc1ccc(NC(=O)C2CCCN2S(=O)(=O)c2ccc3nc(-c4ccccc4)[nH]c3c2)cc1 (stereo unspecified),inactive,
CCCc1[nH]nc2c1C(c1ccc(Br)s1)C(C#N)=C(N)O2 (stereo unspecified),44.7 µM (active),
O=C(Nc1ccc2oc(-c3ccc(O)c(Br)c3)nc2c1)c1cc2ccccc2o1,inactive,
CCS(=O)(=O)c1ncc(N(Cc2ccc(F)cc2)Cc2ccco2)c(C(=O)Nc2cc(C)ccc2C)n1,inactive,
COc1ccc(N2C(=O)CC(N3CCC(C(N)=O)CC3)C2=O)cc1 (stereo unspecified),50.1 µM (active),
Cc1nnc(SCC(=O)NNC(=O)c2ccc(Cl)cc2)n1CC1CCCO1 (stereo unspecified),inactive,
CCCc1nc2c([nH]1)C(c1cccnc1)C(C#N)=C(N)O2 (stereo unspecified),inactive,
NC1CCN(O)C1=O (stereo unspecified),inactive,
O=C(OCc1ccccc1F)c1ccc2c(c1)OCCO2,inactive,
COc1ccc2[nH]c3c(c2c1)CCN(C(=O)CCC1CCCC1)C3c1ccc(F)cc1 (stereo unspecified),inactive,
CCc1ccc(S(=O)(=O)c2nnn3c2nc(N2CCN(CC)CC2)c2sccc23)cc1,inactive,
Cc1cccc(-c2nc(CS(=O)CC(=O)NC(C)CCc3ccccc3)c(C)o2)c1 (stereo unspecified),17.8 µM (active),
Cc1ccc(C)c(Cn2c(CCCNC(=O)C3CCCCC3)nc3ccccc32)c1,inactive,
COc1ccc(C(C[N+](=O)[O-])n2nc(C)cc2C)cc1 (stereo unspecified),8.91 µM (active),
